In the library only some 3.8% were active in any assay of this set; here they are far more common.
HSF-1 act: HSF-1 activators, primary screen, NIH3T3-HGL cells, MG132 stress, luminescence, single point; NIH3T3-HGL HSF-1 luciferase reporter, 8 h; 100% = twice DMSO control signal; hit rate 1.7% among 300,000; activation, % at 9 µM;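 active means mean replicate activation of at least 50% with a set share of replicates each reaching 50%; inconclusive means only one of those two conditions met; inactive means mean below 50% and too few replicates reaching it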;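 further: 0% = median of the neutral control wells and 100% = twice that signal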
MITF TRPM1 HTS: activators of MITF-driven TRPM1 promoter reporter, primary screen, cell-based, SK-MEL-5, luciferase, single point; activation, % at 12.5 µM; SK-MEL-5 TRPM1-promoter luciferase, 24 h; % of positive control, neutral wells = 0; hit rate 0.75% among 300,000;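 active means mean activation of at least 80% with every replicate also reaching 80%; inconclusive means mean reaches 80% but some replicate falls short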;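 further: 0% = neutral control wells and 100% = parthenolide positive control wells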
esBAF inh: Bmi1 luciferase reporter increase in mESCs, primary screen, esBAF inhibitor project, mouse ES cells, Bmi1 luciferase knock-in, single point. 24 h; 100% = twice the neutral-well signal. reporter increase, % at 12.5 µM. hit rate 2% among 350,000; in the data active means activation above about 40%; inconclusive means no clear call, values can overlap the other calls;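 further: 0% = median of the plate's neutral control wells and 100% = double that signal; a rise in the Bmi1 reporter signal indicates esBAF inhibition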
Wnt bcat act: Wnt/beta-catenin pathway activators, primary screen, cell-based, plate reader, single point; Wnt/beta-catenin reporter cell assay, activator; activation, % at 9.35 µM; hit rate 1.2% among 300,000; AID 743398, 2014; in the data active means activation above about 30%, passing the limit was not always enough; inconclusive means no clear call, values can overlap the other calls;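 further: 0% = neutral control wells and 100% = positive control wells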
HSF1 inhib: HSF1 inhibitors in luciferase reporter cells, primary screen, cell-based, NIH3T3, luminescence. activity change, negative = inhibition, % at 7.5 µM (by protocol). NIH3T3-HGL HSE-luciferase, MG132-induced, luminescence 8 h; active compounds read low. AID 2098, 2009. hit rate 0.77% among 300,000;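 active means more than half of replicate wells show activity change below -50%, luminescence cut by over half; inconclusive means some wells, but at most half, below -50%; inactive means no replicate well below -50%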;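 further: luciferase reports HSF-1 transcriptional activity via heat shock element; 0% = median of DMSO wells and -100% = zero luminescence signal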
* marks the source's active call; other numbers are inactive results; ? = inconclusive; . = no result given.

SMILES | HSF-1 act | MITF TRPM1 HTS | esBAF inh | Wnt bcat act | HSF1 inhib
O=C(N/N=C/c1ccco1)c1cc(-c2ccccc2)nc2ccccc12 | 2 | -13 | 0 | 0 | 3
C[C@H]1CN([C@@H](C)CO)C(=O)Cc2cc(NS(=O)(=O)c3ccccc3)ccc2O[C@@H]1CN(C)C(=O)Nc1ccc(F)cc1 | . | . | -1 | . | .
CN1CCN(C(=O)C[C@H]2C[C@H]3c4cc(NC(=O)CC5CC5)ccc4O[C@H]3[C@@H](CO)O2)CC1 | . | . | -1 | . | .
COc1ccc(CN2C[C@H](O)COC[C@@H]3O[C@@H](CC(=O)NCc4ccccc4Cl)CC[C@H]32)cc1 | . | . | -1 | . | .
COc1ccc(NC(=O)CN(C)S(=O)(=O)c2ccc3c(c2)CCC(=O)N3)c(OC)c1 | -90 | 5 | -1 | -2 | -86*
Cc1ccc2c(c1)sc1nc(=O)n(-c3ccc(Cl)cc3)c(=O)n12 | 32 | . | 23 | . | -4
Cc1ccc(N2CCN(CCc3nc4cc(NC(=O)c5ccco5)ccc4n3C)CC2)cc1 | 69* | -12 | 9 | . | 25
COc1ccc(NC(=O)N(C)C[C@H]2Oc3c(cccc3N(C)C)C(=O)N([C@H](C)CO)C[C@@H]2C)cc1 | . | . | 1 | . | .
O=C(/C=C/c1ccc(S(=O)(=O)N2CCOCC2)cc1)NC(=S)NCCCn1ccnc1 | 3 | -20 | -3 | 32* | 3
O=C(N/N=C/c1ccc([N+](=O)[O-])o1)c1sc2ccccc2c1Cl | -10 | -77 | . | 32* | -6
O=C(Nc1ccc(F)cc1)c1cc2ccccc2o1 | ? | 45 | 47* | 16 | 35
O=C(Cc1ccccc1)N[C@H]1CC[C@H](CC(=O)N2CCOCC2)O[C@@H]1CO | . | . | -2 | . | .
COc1ccc(NC(=O)N(C)C[C@@H]2Oc3ccc(NS(=O)(=O)c4ccc(C)cc4)cc3CC(=O)N([C@H](C)CO)C[C@@H]2C)cc1 | . | . | -3 | . | .
Cc1nnc(N/N=C/c2ccccc2O)n1N | 71* | 10 | . | 15 | 49
Cc1ccc(OCC(=O)c2cc(C)n(-c3ccccc3)c2C)c([N+](=O)[O-])n1 | -65 | -36 | . | . | -62*
Cc1ccc(OCC(=O)N2CCc3ccccc32)cc1 | 67* | 59 | 41 | 26 | 37
O=C(Nc1ccc(-c2nc3cccnc3s2)cc1)c1cccnc1Cl | 15 | 54 | -7 | 38* | 3
COc1cc(Cl)ccc1OCc1cc(C(=O)N2C[C@]3(C)C[C@H]2CC(C)(C)C3)no1 | 11 | 125* | . | 26 | 26
Nn1c(=O)c2ccccc2n2c(SCc3ccccc3)nnc12 | -76 | 14 | -6 | 2 | -68*
Cc1ccccc1Nc1nc(N)nc(CSc2ccc(F)cc2)n1 | 19 | 89* | ? | 17 | 13
Cc1nnc(-c2ccccc2)[nH]c1=O | 20 | -4 | 2 | -3 | 5
COc1ccc(OCc2cc(C(=O)N(C)C(C)c3ccon3)no2)c(Cl)c1 (stereo not drawn) | 13 | 69 | 73* | 19 | 19
Cn1c(SCC(=O)c2ccccc2)nnc1-c1cnccn1 | 31 | 46 | 48* | 29 | 24
COC(=O)C1=C(C)N(CCCC(=O)O)C(=O)NC1c1ccc(Br)cc1 (stereo not drawn) | 6 | -10 | 3 | -1 | 0
C[C@@H]1CN([C@@H](C)CO)C(=O)c2cc(C#Cc3cccc(F)c3)cnc2O[C@@H]1CN(C)Cc1ccccn1 | . | . | -10 | . | .
SMILES | HSF-1 act | MITF TRPM1 HTS | esBAF inh | Wnt bcat act | HSF1 inhib
Cn1c(NC(=O)c2ccccc2F)c(-c2cccs2)c(=O)c2ccccc21 | -20 | -3 | . | 33* | -3
CCOC(=O)C(C(=O)OCC)C(Nc1cccc(Br)c1)c1ccccc1 (stereo not drawn) | 203* | . | 15 | 1 | 182
Cc1ccc(C)c(OCc2cc(C(=O)N3CCNC(=O)C3)no2)c1 | 12 | 13 | 3 | 4 | -1
CC(C#Cc1ccc2c(c1)COc1c3ccccc3nn1-2)OC(C)(C)C (stereo not drawn) | 7 | 95* | 104* | 15 | 7
COc1ccc(S(=O)(=O)N(C)C[C@@H]2Oc3c(NC(=O)c4ccncc4)cccc3C(=O)N([C@@H](C)CO)C[C@H]2C)cc1 | . | . | 2 | . | .
COC(=O)C(C)N(C(=O)c1ccc(C(=O)c2ccccc2)cc1)c1c(C)cccc1C (stereo not drawn) | 65* | 7 | 0 | . | 23
Cc1cc(/C=C2\SC(=O)N(C)C2=O)c(C)n1-c1ccc(S(N)(=O)=O)cc1 | 3 | 36 | 8 | 0 | 4
N#C/C(=C(/O)CN1CCCCC1)c1nc(-c2ccc(Cl)cc2)cs1 | . | 38 | 60* | . | .
C[C@@H]1CN([C@@H](C)CO)C(=O)c2cc(NS(=O)(=O)c3cccs3)ccc2O[C@@H]1CN(C)Cc1ccncc1 | . | . | -5 | . | .
C[C@H](O)C#Cc1ccc2c(c1)O[C@@H](CN(C)C(=O)C1CCCCC1)[C@@H](C)CN([C@@H](C)CO)S2(=O)=O | . | . | 0 | . | .
CN(C)S(=O)(=O)c1ccc(C(=O)Nc2nc3ccccc3[nH]2)cc1 | 30 | 62 | 66* | 13 | 21
O=C(O)COc1ccccc1/C=N/NC(=O)c1cc(-c2ccc(Cl)cc2)nc2ccccc12 | 21 | 1 | -3 | 5 | 4
COc1ccccc1NC(=O)c1sc2nc(N3CCOCC3)c3c(c2c1N)CCCC3 | 9 | 35 | -6 | 0 | 3
CC1(C)CC(=O)C(C=Nc2ccc3[nH]ncc3c2)=C(O)C1 | 15 | -10 | 7 | . | 10
CCOc1cc(/C=C2\C(=O)N(CCC#N)N=C2C)ccc1OCC(N)=O | 5 | -5 | . | 0 | 3
Brc1cccc(Nc2nc(-c3cccnc3)cs2)c1 | -3 | 16 | 49* | 27 | 10
O=C(CCl)N(c1ccccc1)c1ccccc1 | -14 | -48 | . | 0 | -6
COc1ccc(S(=O)(=O)N2C[C@H](O)COC[C@H]3O[C@H](CC(=O)N(C)C)CC[C@@H]32)cc1 | . | . | -3 | . | .
